Laboratory results reported in PubChem BioAssay (NCI).
Compounds without any hit were thinned out: in the full panel of roughly 83,000, 20% have a hit.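 Cells were grown in 96-well plates and exposed to the test compound at a single concentration for 48 hours; results are reported as percent growth, with values below 10 considered active.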 Unmarked numbers belong to inactive results. Activity calls are given as the source filed them.

tested on: NCI-H226 lung; assay: NCI-60 one-dose screen, 48 h (100 = growth as untreated, 0 = no growth, -100 = all killed); conditions: 10 µM unless noted

| Structure (SMILES) | growth |
| --- | --- |
| CCOc1ccccc1/C=N\Nc1ccc(S(=O)(=O)c2ccc(N/N=C/c3ccccc3OCC)cc2)cc1 | 79.5% |
| Nc1ccc(Cl)c([N+](=O)[O-])c1 | 101% |
| Oc1ccc(N=Nc2nccs2)c(O)c1 | 89.6% |
| O=C(N[C@@H]1CCCc2ccccc21)[C@H](CCC(=O)N1CCN(C2CCCCC2)CC1)N1C(=O)[C@@H](N2C(=O)OC[C@@H]2c2ccccc2)[C@H]1/C=C/c1ccccc1 | 64.4% |
| Cc1ccc(NC(=S)/N=c2/n(-c3ccccc3)nc3n2CCN3C2=NCCN2)cc1 | 92.3% |
| CCCCC1COc2cccc3c2N1C=C/C3=C\C(=O)n1ccc2ccccc21 (stereo not drawn) | 84% |
| COc1cc(C)cc2oc3oc(=O)c(-c4nc5ccccc5s4)cc3c(=O)c12 | 87.5% |
| O=C(Nc1ccccc1)Nc1ccc(C(=O)/C=C/c2ccc(N3CCCC3)cc2)cc1 | 78% |
| COc1cc(C)cc2oc3oc(=N)c(C(=O)c4ccccc4)cc3c(=O)c12 | 103% |
| CC[C@]12C=CCN3CC[C@@]4(c5ccc(OC)cc5N(C)[C@H]4[C@@](O)(C(=O)OC)[C@@H]1OC(=O)CCC(=O)N[C@H](Cc1c[nH]c4ccccc14)C(=O)OC)[C@@H]32 | -37.2% [100 µM] (active) |
| CC(=O)OC[C@]12CC[C@@H]([C@@H](C)C(N)=O)[C@@H]1[C@H]1CC[C@@H]3[C@@]4(C)CC[C@H](OC(C)=O)C(C)(C)[C@@H]4CC[C@@]3(C)[C@]1(C)CC2 | -58.5% [100 µM] (active) |
| O=c1c2c3c(sc2n2cnnc2n1Cc1ccccc1)CCCC3 | 85% |
| COc1cc2c(c(OC)c1)C1c3cc(OC)ccc3NC(=O)N1CC2 (stereo not drawn) | 99.3% |
| O=c1cc(-c2ccccc2)oc2cc(OCc3cn(Cc4ccc(F)cc4)nn3)cc(O)c12 | 60.9% [100 µM] |
| CCN(CC)c1ccc2cc(NC(=O)OCCNC(=O)CCNC(=O)[C@H](CC(C)C)NC(=O)C(C)(C)NC(=O)C(C)(C)NC(=O)[C@H](CC(C)C)NC(=O)CCNC(=O)C(C)(C)NC(=O)[C@H](CC(C)C)NC(=O)CCNC(=O)[C@@](C)(CC)NC(=O)[C@H](C)NC(=O)CCNC(=O)C(C)(C)NC(=O)[C@H](C)NC(=O)[C@@H]3CCCN3C(=O)[C@@](C)(CC)NC(=O)[C@H](Cc3ccccc3)NC(=O)C3CCCN3C(=O)C(C)(C)NC(=O)C3CCCN3C(=O)C(C)(C)NC(C)=O)c(=O)oc2c1 (stereo partly drawn) | -65.9% (active) |
| CCCCCCCCCCCCCC[n+]1cccc(C(N)=O)c1 | 13.8% |
| CCOC(CNC(=O)c1cccc([N+](=O)[O-])c1)OCC | 89.8% |
| COc1ccc(/C=C/C=C\C(=O)c2ccc(-n3ccnc3)cc2)cc1 | 84.3% |
| CCNc1cc2c(cc1Br)-c1ccccc1C2=O | 92.3% |

| Structure (SMILES) | growth |
| --- | --- |
| C[n+]1c(-c2ccccc2)c2cc(N)ccc2c2ccccc21 | 26.3% |
| C/C=C/C1OC23CCCCC2C(C#N)(C(=N)O3)C1(C#N)C#N (stereo not drawn) | 103% |
| Fc1cc2[nH]ncc2c2c3c(c(-c4cn[nH]c4)nc12)CCCC3 | 1.53% (active) |
| CCOC(=O)c1nn(C2CCCCO2)c2ccc(NC(=O)CN3CCCC3)cc12 (stereo not drawn) | 110% |
| Nc1nnc(CSc2nnc3n(Cc4ccccc4)c(=O)c4c5c(sc4n23)CCCC5)s1 | 90.6% |
| O=S(=O)(NCc1ccccc1)c1ncnc2nc[nH]c12 | 99.4% |
| c1cc2ccc1CNCCN1CCNCc3ccc(cc3)Oc3ccc(cc3)CNCCN(CCNCc3ccc(cc3)O2)CCNCc2ccc(cc2)Oc2ccc(cc2)CNCC1 | -56.6% (active) |
| CS(=O)(=O)c1cccnn1 | 97.4% |
| N=C(N)c1ccc(-c2ccc(-c3ccc(-c4cccs4)s3)s2)cc1F | 95.7% |
| CCCSc1nc(N)nc2nc[nH]c12 | 103% |
| C[C@H]1[C@H](C)CC[C@]2(C(=O)O)CC[C@]3(C)C(=CC[C@@H]4[C@@]5(C)C/C(=C/c6cccnc6)[C@H](O)C(C)(C)[C@@H]5CC[C@]43C)[C@H]12 | -24.2% [100 µM] (active) |
| O=C1CC(c2ccccc2)Cc2nc3ccc(Br)cc3cc21 (stereo not drawn) | 24.1% |
| C1=C[C@H]2O[C@@H]1c1ccc3[nH]ccc3c12 | 101% |
| CCN(CC)c1ccc(/C=C/c2ccc3cc(C)ccc3[n+]2CC)cc1 | 21.4% |
| O=C(Nc1cc(F)cc2cccnc12)c1cnc(N2CCNCC2)cn1 | 100% |
| C=CCCC1(C)NC(=O)NC1=O (stereo not drawn) | 105% |
| CC(=O)Nc1ccc2nc3ccc(NC(C)=O)cc3[n+](-c3ccccc3)c2c1 | 127% |
| CCCCCN(CCCCC)CCCCCCCCN1CCCc2ccccc21 | 97.6% |
| O=C(O)c1cccc(CN2CCN(c3cc4c(cc3F)c(=O)c(C(=O)O)cn4C3CC3)CC2)c1O | 106% |
